Screening data from PubChem.
TDP1 cell CPT: DT40-hTDP1 cell growth loss with CPT | chicken DT40 Tdp1-/-;hTDP1 cells + 20 nM CPT, ATP luminescence, 48 h | Potency, µM (highest dose often 46.2 µM), inactives show at the top dose activity change, negative = growth inhibition, actives largely listed as inhibitors | 420,000 compounds, 12% hits; note: nearly all actives have a fitted effect of over 55% in size
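Cell growth measured by CellTiter-Glo luminescence after a minimum 48 h, 37 C compound exposure with 20 nM CPT in Tdp1-knockout DT40 cells stably expressing hTDP1, seeded 400/well; qHTS titration format.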
HT1080 IDH1KD tx: toxicity to HT-1080 IDH1 knockdown cells (counter line) | Potency, µM (highest dose often 46.1 µM), without a hit: at the top dose activity, negative = toxicity, most hits filed as cytotoxic | 360,000 compounds, 2% hits | HT-1080 IDH1 knockdown viability, ATP luminescence, 48 h;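 note: 0% = DMSO wells and -100% = cell-free medium wells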
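In this qHTS, HT-1080 cells depleted of IDH1 are exposed for 48 h at 37 °C to compound titrations. Toxicity is scored from CellTiter-Glo luminescence, with DMSO as full viability and medium alone as none.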
TDP1 cell noCPT: qHTS for Inhibitors of human tyrosyl-DNA phosphodiesterase 1 (TDP1): qHTS in cells in absence of CPT | DT40 Tdp1-/- hTDP1 cells, no CPT, ATP luminescence, 48 h | Potency, µM (highest dose often 46.2 µM), for the others: at the top dose activity change, negative = growth inhibition, usual class: inhibitors | 420,000 compounds, 15% hits; note: nearly all actives have a fitted effect of over 55% in size
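Chicken DT40 Tdp1-/- cells complemented with human TDP1, screened without camptothecin (DMSO vehicle only), 400 cells/well. Compounds pin-transferred, cells incubated at 37 °C for at least 48 hr. Growth read as ATP-dependent luminescence (CellTiter-Glo, 30 min at RT).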
KB-V1 cytotox: KB-V1 MDR subline cytotoxicity; KB-V1 MDR cells viability, CellTiter-Glo, 72 h; Potency, µM (doses to about 46.1 µM), actives largely listed as cytotoxic; 400,000 compounds, 3.4% hits; AID 1347076; note: nearly all actives have a fitted effect of over 60% in size
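KB-V1 cells (P-gp-expressing MDR subline of KB-3-1) in phenol-red-free DMEM with 10% FBS were exposed to library compounds over a concentration series for 72 h at 37 degrees C. Viability read by CellTiter-Glo luminescence; concentration-effect curves fitted after normalization.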
KB-3-1 cytotox: KB-3-1 parental cell cytotoxicity. Potency, µM (titrated, usually from 46.1 µM), actives largely listed as cytotoxic. KB-3-1 viability, CellTiter-Glo ATP luminescence, 72 h. AID 1347075. 400,000 compounds, 1.4% hits; note: nearly all actives have a fitted effect of over 60% in size
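Viability of parental KB-3-1 cells, measured by CellTiter-Glo luminescence, followed a 72 h incubation at 37 °C with pinned compounds in phenol-red-free DMEM containing 10% FBS.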
HT1080-NT tox: kills 2HG-producing HT-1080-NT fibrosarcoma cells; 360,000 compounds, 1.6% hits; HT-1080-NT fibrosarcoma viability, CellTiter-Glo ATP luminescence, 48 h; Potency, µM (doses to about 46.1 µM), inactives show at the highest dose activity, negative = less viability, usual class: cytotoxic;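 note: NT is the 2HG producing partner of a matched IDH1 knockdown line; 0% = DMSO-treated cells and -100% = media-only wells without cells; nearly all actives have a fitted effect of over 55% in size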
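Read-out is CellTiter-Glo luminescence after 10 minutes at room temperature, following 48 hours' compound treatment of HT-1080-NT cells (750 cells/well, RPMI, 5% FBS, 37 degrees C).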
* hit, by the source's call; i = inactive; ? = inconclusive; · = no result shown; [ ] = another dose, or the depositor's remark. Rows were chosen to be rich in hits. Some 19% of all compounds tested hit in one or more screens of this group. Calls come from the whole dose curve; as a rule, active = well fitted curve in the direction sought with a large enough effect; inconclusive = small, poorly fitted or top-dose-only effect, or another doubt; inactive = no such curve, though single readings can be large; an effect the other way counts as inactive or inconclusive. Unless noted, % is set by controls: 0 for no effect and ±100 for the full control effect; potency is the fitted concentration of half-maximal effect.

SMILES	TDP1 cell CPT	HT1080 IDH1KD tx	TDP1 cell noCPT	KB-V1 cytotox	KB-3-1 cytotox	HT1080-NT tox
O=C(OCc1ccccc1F)c1ccc(-c2nnn(Cc3ccccc3)n2)cc1	?	·	-19%	?	i	·
CSc1ccc(S(=O)(=O)Nc2ccc3c(c2)NC(=O)CC3)cc1	?	16µM*	23µM*	i	i	-28%
Cc1ccc(/C=N\Nc2nc3ccc(Cl)cc3[nH]2)o1	?	-14%	21µM*	i	i	-10%
CCN1CCN(c2c(S(=O)(=O)c3ccccc3)cnc3ccc(Cl)cc23)CC1	-21%	·	?	?	i	·
O=C(NCC(c1cccnc1)N1CCN(Cc2ccccc2)CC1)C(=O)Nc1ccc(F)cc1 (configuration not stated)	18µM*	·	23µM*	i	i	·
COc1ccc(S(=O)(=O)Nc2cccc3c2O[C@H](CN(C)Cc2ccc(Cl)c(Cl)c2)[C@@H](C)CN([C@H](C)CO)C3=O)cc1	21µM*	?	18µM*	i	i	-28%
COc1ccc(C(=O)N2CCc3cc(OC)c(OC)cc3C2)cc1OC	?	?	?	?	i	?
COc1ccc(CN(CCCN2CCOCC2)C(=O)Nc2ccccc2)cc1OC	-5%	1%	-10%	7.3µM*	i	12%
Cc1cc(C(=O)OCC(=O)N2CC(=O)Nc3ccccc32)c(C)n1-c1ccccc1	-11%	7%	?	16µM*	i	10%
N#CC1=C(N)NC(SCC(=O)c2ccc(Br)cc2)=C(C#N)C12CCCCC2	?	-29%	?	16µM*	?	-6%
CCN1CCN(Cc2ccc(NC(=O)c3cc(NC(=O)c4cnnc5ccccc45)cc(OC)c3)cc2C(F)(F)F)CC1	8.2µM*	?	6.5µM*	i	?	?
Fc1ccc(-c2cc(-c3ccccc3)c3c(n2)-c2ccccc2OC3)cc1	?	·	-25%	?	i	·
NC(=O)c1ccc(NCC2COc3ccccc3O2)c([N+](=O)[O-])c1 (configuration not stated)	-25%	-22%	?	?	?	-1%
CCCn1nnc(NC(=O)C(c2ccccc2)c2ccccc2)n1	-19%	5%	-15%	18µM*	i	2%
Nc1nc2c(ncn2CCC(CO)CO)c(=O)[nH]1	0.67µM*	·	1.7µM*	·	·	·
CC1Oc2ccccc2N(CC(=O)NCCCN2CCOCC2)C1=O (configuration not stated)	4%	8%	2%	i	i	10%
CCCCN(C)CCCNC(=O)C1(O)c2ccccc2NC(=O)N1c1ccc(Cl)cc1 (configuration not stated)	-17%	11%	-3%	i	i	7%
COc1ccc2[nH]c3c(c2c1)CCN1C(=O)C(CC(=O)NCCCn2ccnc2)C[C@H](C(=O)N2CCCCC2)[C@@]31CCc1ccccc1 (some centres not stated)	?	-5%	?	i	i	1%
Cc1ccccc1OCC(=O)Nc1cc(S(=O)(=O)N2CCOCC2)ccc1N1CCCC1	?	1%	?	i	i	-7%
CN(C)c1ccc(N=Nc2ccnc3ccccc23)cc1	?	·	22µM*	i	?	·
O=C(CC[C@H]1O[C@@H](n2ccc(=O)[nH]c2=O)[C@H](O)[C@@H]1O)N[C@H](Cc1ccccc1)C(=O)NCc1ccc2c(c1)OCO2	-7%	0%	8%	i	i	-4%
COc1cccc(/C=N/NC(=O)CNC(=O)c2cccnc2)c1O	-103%	12µM*	7.3µM*	i	i	?
COc1ccc2c(c1)c1c(c(=O)n(CCc3ccccc3)c(=O)n1Cc1ccc(Cl)cc1)n2C	1%	·	-9%	i	i	·
O=S(=O)(c1ccc2ccccc2c1)n1nc(-c2ccco2)nc1NCc1ccc(F)cc1	1%	·	-27%	·	·	·
